The results in this text go back to PubChem BioAssay.

Structures are written as SMILES.

A short description of the assay: anti-His antibody binders, primary screen, artefact control for SMM control protein annotation, biochemical, small-molecule microarray, 635 nm fluorescence (AID 1128).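 Further: score merges feature fluorescence with signal-to-noise for each printed compound spot.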 The settings on record: anti-His Alexa647 antibody binding, higher = more signal.
`CO[C@H]1O[C@H](CO)[C@@H](OC(=O)Nc2ccccc2)[C@@H]2OC(=O)[C@H](Cc3ccccc3)C/C=C/C[C@@H](Cc3ccccc3)C(=O)O[C@@H]12` came in with a composite z-score of 2.3. As for `CCCCC(=C=CC[C@@H](O)c1ccc(OCCO)cc1)C[C@@H](O)c1ccccn1`, the figure is -0.0662; as for `C=CCC(OC(C)=O)[C@@H]1[C@@H](N(Cc2cccc3ccccc23)C(=O)c2ccc(-c3ccccc3)cc2)c2cc(OCCCO)ccc2N1C(=O)c1ccc2ccccc2n1` (some centres not stated), 0.112; as for `COCCOC(=O)N1C(=O)[C@@]2(c3cc(C#CC4(O)CCCCCC4)ccc31)[C@H](c1ccc(OCCO)cc1)N1[C@H](c3ccccc3)[C@H](c3ccccc3)OC(=O)[C@H]1[C@@H]2C(N)=O`, 1.43. `COc1ccc([Si](C)(C)[C@H]2[C@H](CCO)O[C@@]3(C(=O)N(Cc4ccc(N5CCOC5=O)cc4)c4ccccc43)[C@@H]2C)cc1` displayed a composite z-score of 0.965. As to `Cc1c(-c2ccc(-c3ccc(Cl)c(Cl)c3)o2)nc(-c2ccccc2)c2c1CO[Si]2(C(C)C)C(C)C`, the composite z-score came out at 0.466. In the case of `O=C1OCCC=C[C@H]2OC34C=CCN(CCN5CCOCC5)C(=O)[C@H]3N(CCCO)C(=O)[C@@H]4C12` (some centres not stated) it was 0.0466; in that of `COC(=O)[C@@]1(Cc2ccc(F)cc2)[C@H]2c3cc(C(=O)N(C)C)n(CCO)c3C[C@H]2CN1C(=O)c1ccccc1`, 2.78.

`CC(C)C[C@H]1NC(=O)[C@@H](C)NC(=O)[C@@]23C(=O)N[C@@H](Cc4ccccc4)C2[C@H](C)[C@@]2(C)O[C@H]2C3/C=C/C/C=C\CNC1=O` (some centres not stated) returned a composite z-score of 1.35. Compound `N#Cc1ccc(C(O)C2C=CC3C(=O)N(c4ccccc4)C(=O)C3N2Nc2ccc([N+](=O)[O-])cc2)cc1` (configuration not stated) registered a composite z-score of 2.33. Consider `CN(C)CCCC[C@@H]1NC(=O)[C@@H]2C[C@H](C(=O)NCc3ccc(F)cc3)[C@H](c3ccc(O)cc3)N2C1=O`, for which the composite z-score came out at 0.0971. In the case of `CC(=O)c1ccc(C(O)C2C=CC3C(=O)N(C)C(=O)C3N2NC(=O)OC(C)(C)C)cc1` (configuration not stated) it was 0.777; in that of `CO[C@H]1O[C@H](CO)[C@@H](OC(=O)Nc2ccc3c(c2)OCO3)[C@@H]2OC(=O)[C@@H](Cc3ccccc3)C/C=C/C[C@H](Cc3ccccc3)C(=O)O[C@@H]12`, 2.53; in that of `O=C1NC(=O)C2C1C=CC(C(O)c1cccc(O)c1)N2Nc1ccc(Cl)cc1Cl` (configuration not stated), 0.33.

Take `Cc1ccc(S[C@]2(C(=O)NCCCN(C)C)CC(=O)N(Cc3ccccc3Cl)[C@@H]2c2ccc(CO)cc2I)cc1`: the composite z-score was -0.704. In the case of `O=c1cccc(-c2ccccc2C(F)(F)F)o1` it was -0.602; in that of `COCCOC(=O)N1C(=O)[C@@]2(c3cc(C#CCC(C(=O)OC)C(=O)OC)ccc31)[C@H](c1ccc(OCCO)cc1)N1[C@H](c3ccccc3)[C@H](c3ccccc3)OC(=O)[C@H]1[C@@H]2C(=O)N1CCCCCCC1`, 1. Take `C[C@H]1NC(=O)C([C@@H](C)OCc2ccccc2)NC(=O)[C@@]23C(=O)N[C@@H](Cc4ccccc4)C2[C@H](C)[C@@]2(C)O[C@H]2C3/C=C/C/C=C\CNC1=O` (some centres not stated): the composite z-score was found to be 0.296. As for `COCC(=C=CC[C@@H](O)c1cccc(OCCO)c1)C[C@@H](O)COCc1ccccc1`, the figure is 0.934; as for `C=C(CCCC)C(=O)CC[C@H](OC(C)=O)c1ccccc1OCCO`, 0.0808. `CCC[C@@H]1C=C(C(=O)OCC)[C@H](c2ccccc2)N1S(=O)(=O)c1ccc(C)cc1` gave a composite z-score of 0.796.

Consider `COCCOC(=O)N1C(=O)[C@@]2(c3cc(C#CC4(O)CCCCCC4)ccc31)[C@H](C(=O)N1CCc3cc(OC)c(OC)cc3C1)[C@H]1C(=O)O[C@H](c3ccccc3)[C@H](c3ccccc3)N1[C@@H]2c1ccc(O)cc1`, for which the composite z-score came to 2.17. Take `Cc1ccc(F)cc1S(=O)(=O)N[C@@H]1CCN(Cc2ccc3c(c2)OCO3)C1`: the composite z-score was -0.146.

With `COCCOC(=O)N1C(=O)[C@@]2(c3cc(C#CC4(O)CCCCCC4)ccc31)[C@H](c1ccc(OCCO)cc1)N1[C@H](c3ccccc3)[C@H](c3ccccc3)OC(=O)[C@H]1[C@@H]2C(=O)N1CCCCCCC1`, the composite z-score was determined as 0.459.

Take `CC(c1ccccc1)C(O)C1C=CC2C(=O)N(c3ccccc3)C(=O)C2N1Nc1ccc(C#N)cc1` (configuration not stated): the composite z-score is 2.19. As for `COC(=O)C(CC#Cc1ccc2c(c1)[C@]1(C(=O)N2)[C@H](c2ccc(O)cc2)N2[C@H](c3ccccc3)[C@H](c3ccccc3)OC(=O)[C@H]2[C@@H]1C(=O)N1CCc2cc(OC)c(OC)cc2C1)C(=O)OC`, the composite z-score came out at 1.54. As for `C[N+](C)(C)CCCCCCNC(=O)[C@H]1C[C@H]2C(=O)NCC(=O)N2[C@H]1c1cccc(OCCO)c1`, the figure is 3.03.
